From PubChem BioAssay AID1006 (Sanford-Burnham Center for Chemical Genomics, 2008) come the findings set out here.

Hit rate of the full screen: of about 200,000 compounds, about 3,000 (1.5%) were called active. The sample as a whole holds a higher share of actives than the screen did. A number with no mark means an inactive call.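 How the source made its calls: active means inhibition above about 50% when tested at 10 µM (limit read from the data); inactive means the rest.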

Luciferin 4-monooxygenase (Photinus pyralis), sequence (P08659 whole entry, looked up): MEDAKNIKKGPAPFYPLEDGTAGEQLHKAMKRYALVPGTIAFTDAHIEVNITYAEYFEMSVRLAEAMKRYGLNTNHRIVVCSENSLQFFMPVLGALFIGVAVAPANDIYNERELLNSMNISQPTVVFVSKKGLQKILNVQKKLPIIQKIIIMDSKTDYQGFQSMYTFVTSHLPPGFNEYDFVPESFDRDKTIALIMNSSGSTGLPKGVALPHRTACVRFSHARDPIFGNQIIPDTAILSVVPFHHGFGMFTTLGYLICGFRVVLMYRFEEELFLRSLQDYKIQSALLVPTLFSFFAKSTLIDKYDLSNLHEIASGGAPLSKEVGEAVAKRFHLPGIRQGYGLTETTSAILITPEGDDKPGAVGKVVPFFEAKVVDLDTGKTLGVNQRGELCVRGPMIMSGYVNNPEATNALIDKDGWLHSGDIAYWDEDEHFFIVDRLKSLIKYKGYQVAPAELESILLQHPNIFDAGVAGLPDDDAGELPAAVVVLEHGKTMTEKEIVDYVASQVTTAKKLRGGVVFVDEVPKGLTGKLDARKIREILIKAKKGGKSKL

This test addresses Luciferin 4-monooxygenase (Photinus pyralis) (UniProt P08659). Briefly: firefly luciferase enzyme inhibitors, primary screen, artefact control for luciferase-based inhibitor screens, biochemical, luminescence, ATPLite (AID 1006). Particulars: 10 min, at 10 µM, hits give high values. In general terms: ATP-based viability assays read luminescence as a measure of living cells.
`CCCC(=O)Nc1ccc(C(=O)N/N=C/c2ccc[nH]2)cc1`: the inhibition – broadly, the relative decrease from the control value, in per cent – is -1.8%.

Take `CCOc1ccc(-c2ccc(SCC(=O)N3CCOCC3)nn2)cc1`: the inhibition is 84.4% (active).

Take `CC(CC(=O)C1C(C)C=CCC1(C)C)NNC(N)=O` (configuration not stated): the inhibition is -6.1%.

In the case of `O=C(N/N=C/c1ccc(OCC2COCCO2)cc1)c1ccc(Br)cc1` (configuration not stated), the inhibition is 2.2%.

In the case of `Cc1ccsc1C(=O)OCC(=O)c1cc2ccccc2o1`, the inhibition is 1.6%.

Regarding `CN1CCN(C(=O)N2c3ccccc3CCc3ccccc32)CC1`, the inhibition was -4.4%.

Take `CC(C)(C)NC(=O)COC(=O)c1cc(Cl)ccc1[N+](=O)[O-]`: the inhibition was 1.8%.

Take `COc1ccc(C(=O)OCC(=O)NC(=O)CCSc2ccccc2)cc1`: the inhibition was -0.8%.

With `CC(C)CCC(C)NC(=O)c1ccc2nccnc2c1` (configuration not stated), the inhibition was 2.8%.

For the compound `O=C1OC(c2ccc(Cl)cc2)=N/C1=C\c1cccnc1`, the inhibition was -3.3%.

Turning to `CCC(C)N(C)C1CCN(C(=S)Nc2ccc(OC)cc2)CC1` (configuration not stated), the inhibition is -0.3%.

Consider `CCC1C=C(c2ccccc2)C=CN=C1N(CC)CC` (configuration not stated), for which the inhibition is -5%.

As to `Cc1ccc(NC(=O)C2(N3CCC3=O)CCCCC2)cc1`, the inhibition was -9%.

Take `CCOc1cc(NC(=O)c2ccccn2)c(OCC)cc1NC(=O)c1ccc(OC)cc1`: the inhibition was -2.9%.

For the compound `O=C(/C=C\NCC(=O)c1ccccc1)c1ccccc1`, the inhibition is 14.5%.

Turning to `Cc1nn(Cc2ccccc2)c(Cl)c1C(=O)OC1CCOC1=O` (configuration not stated), the inhibition is -3.6%.

`COc1cccc(N(CC(=O)Nc2cccc(N(C)S(C)(=O)=O)c2)S(C)(=O)=O)c1`: the inhibition is -3.8%.

Regarding `CCOC(=O)c1c(C)[nH]c(C2=NNC(=NC(C)COC)SC2)c1C` (configuration not stated), the inhibition is 56.5% (active).

Turning to `COc1cccc(C(=O)NCCSc2ccc(Br)cc2)c1`, the inhibition is 2.1%.

Take `Cn1c(=O)c(Sc2ccc(Cl)cc2)c(O)c2ccccc21`: the inhibition was -5.7%.

In the case of `CC(C)n1c(-c2ccncc2)n[nH]c1=S`, the inhibition was -5.7%.

Consider `COC(=O)NNC(=O)C1CCC(C)CC1` (configuration not stated), for which the inhibition was -4.8%.

As for `CSc1ccc(/C=N/N2CCN(Cc3ccccc3Cl)CC2)cc1`, the inhibition is -7.8%.

On to `O=c1oc2ccccc2cc1-c1csc(Nc2ccc(O)cc2)n1`, for which the inhibition is 17.8%.

Turning to `CCCCOc1ccc(-c2nnc(-c3ccco3)o2)cc1`, the inhibition was 25.4%.

In the case of `Cc1cccc(C(=O)NNC(=O)c2cccc([N+](=O)[O-])c2)c1`, the inhibition was -0.8%.

As to `CCc1ccc(N2CC(O)=C(c3nc4ccccc4c(=O)[nH]3)C2=N)cc1`, the inhibition is 1.7%.

Turning to `COc1cc(C(=S)N2CCOCC2)ccc1O`, the inhibition was -1%.

As for `COc1ccccc1OCc1nc2ccccc2s1`, the inhibition was 57.9% (active).

Regarding `CC(C)NC(=S)NN=C1CCCCCCCCCCC1`, the inhibition was -6.7%.

With `O=C(CCCN1C(=O)/C(=C\c2ccco2)SC1=S)Nc1cccc2ccccc12`, the inhibition is -1.3%.

In the case of `O=c1c2ccccc2nc(N/N=C/c2ccccc2)n1O`, the inhibition is 90.5% (active).

On to `c1ccc(-c2[nH]ncc2-c2nc3ccccc3[nH]2)cc1`, for which the inhibition is -8.5%.

Turning to `Cc1cc(C(=O)COC(=O)C2CC2)c(C)n1-c1ccc(F)cc1`, the inhibition is 95% (active).

As for `COc1ccc(C(=O)Nc2ccc3c(c2)OCO3)cc1OC`, the inhibition is 28.8%.

On to `COc1cccc2sc(NNC(=O)c3nc4ccccc4s3)nc12`, for which the inhibition is -1.8%.

Take `Cc1cc(F)ccc1S(=O)(=O)N1CCCOC1CNC(=O)C(=O)NCCC1=CCCCC1` (configuration not stated): the inhibition is -3.9%.

Consider `Cc1c(C(=O)Nc2ccccc2)sc2nc3n(c(=O)c12)CCCCC3`, for which the inhibition is -3.9%.

`Cc1cc(N/N=C/c2ccccc2F)c2ccccc2n1`: the inhibition was -7.5%.

In the case of `N/C(=N\OC(=O)CC1CCCCC1)c1ccccc1`, the inhibition is 90.2% (active).

With `Cc1ccc2nc(COc3ccc(N(C)S(=O)(=O)c4ccccc4)cc3)cc(=O)n2c1`, the inhibition is -4.2%.

As for `COCCn1c(C)cc(C2=NNC(=Nc3ccc(F)cc3)SC2)c1C`, the inhibition is 17.9%.

With `CCOC(=O)C1(Cc2ccccc2C(F)(F)F)CCN(C(=O)c2cc(C)n(C)n2)CC1`, the inhibition is -9.5%.

For `Cn1c(-c2ccco2)nc2cc3ccccc3cc21`, the inhibition is 95.7% (active).

`Cc1ccc(-c2cn3cc(C)ccc3n2)cc1`: the inhibition is 95.9% (active).

Consider `COc1ccc(/C=C/C(=O)Nc2cccnc2)cc1OC`, for which the inhibition is 13%.

As to `O=C(Nc1ccn(Cc2ccc(F)cc2)n1)c1ccncc1`, the inhibition was 0.9%.

With `O=c1[nH]c(CCl)nc2cc(-c3ccc(Cl)cc3)sc12`, the inhibition is 93.3% (active).

`Cc1ccc(-n2[nH]c(C)c(/C=N/NC(=O)c3cccc([N+](=O)[O-])c3)c2=O)cc1C`: the inhibition was 94.9% (active).

Take `Cc1ccc(N2C(=O)C(CC(=O)Nc3cccc(F)c3)N(CCc3ccncc3)C2=O)cc1` (configuration not stated): the inhibition was -0.5%.

Take `Cn1c(N)cc(-c2ccc(F)cc2)c(C#N)c1=O`: the inhibition was -3.4%.

With `COc1ccc(C2=Nc3cc(C)ccc3OC2)cc1`, the inhibition is 77.4% (active).

As for `Cc1cc(C)c2c(NC(=O)C3CC3)nn(C)c2n1`, the inhibition is -5.8%.

For `CCC(=O)N1CCC(C(N)=O)(N2CCCCC2)CC1`, the inhibition is -4.7%.

As for `CCN(CC)C(=O)Oc1ccc(OC(=O)N(CC)CC)cc1`, the inhibition is 1.5%.

As for `Cc1ccc(OCCCC(=O)NC(C)c2ccccc2)c(C)c1` (configuration not stated), the inhibition is -1%.

As to `COc1ccc(-c2csc(Cc3nc(O)cs3)n2)cc1`, the inhibition is 4.6%.

For the compound `Cc1ccc(SCCC(=O)Nc2cc(C)on2)cc1`, the inhibition is -4.4%.

In the case of `O=C(Oc1ccccc1)c1ccc2nccnc2c1`, the inhibition was 13.3%.

For `CC(=C/c1ccccc1)/C=N/NC(=O)c1cc(C)oc1C`, the inhibition is 78.3% (active).

For the compound `COc1cccc(OCC(=O)Nc2ccccc2C(N)=O)c1`, the inhibition is 59.2% (active).

On to `COc1ccc(C2Nc3ccccc3C(=O)N2c2ccc(Cl)cc2)cc1Cn1cc([N+](=O)[O-])cn1` (configuration not stated), for which the inhibition was -5.8%.

Take `CC(C)=CCN1CCN(Cc2ccc(Oc3ncccn3)cc2)CC1CCO` (configuration not stated): the inhibition is -0.1%.

On to `COc1ccc(NC(=O)C2CCCN(S(=O)(=O)c3cccc4cccnc34)C2)cc1` (configuration not stated), for which the inhibition was -0.5%.

As for `COc1ccc(-c2csc(Nc3ccccn3)n2)cc1`, the inhibition is 49.9%.

On to `O=[N+]([O-])c1ccc2oc(-c3cccc(O)c3)nc2c1`, for which the inhibition was 53.2% (active).

In the case of `COc1ccc2nc(N3CCCC(O)C3)c(C#N)cc2c1` (configuration not stated), the inhibition is 54.6% (active).

Regarding `CCOc1ccc(C(=O)Nc2cccc(-c3ccc4nncn4n3)c2)cc1`, the inhibition was 37.7%.

As to `COc1cccc(-c2ccc(SCC(=O)N3CCN(c4ccccc4)CC3)nn2)c1`, the inhibition was -6.1%.

With `c1c2c(cc3sc(N4CCCCC4)nc13)OCCO2`, the inhibition was 92.9% (active).

With `O=C(Oc1ccc(-c2nc(-c3ccccn3)no2)cc1)c1ccccc1`, the inhibition was 65.5% (active).

Turning to `O=C(Nc1ccccc1)Nc1nc2ccccc2s1`, the inhibition is 52.9% (active).

In the case of `Cc1onc(C(=O)NCc2ccc(F)cc2)c1[N+](=O)[O-]`, the inhibition was 8%.

`O=c1oc(-c2ccco2)nc2sc3c(c12)CCCCC3`: the inhibition was 82.9% (active).

Take `c1csc(-c2nc(-c3ccncc3)no2)c1`: the inhibition was 17.7%.

Regarding `O=C(N/N=C/C=C/c1ccco1)c1cccs1`, the inhibition is 12.4%.

Take `CCOc1ncccc1C(=O)OCc1cn2cc(Cl)ccc2n1`: the inhibition is -4.4%.

In the case of `Cc1nc2ccc(NC(=O)C(F)(F)F)cc2o1`, the inhibition was -2.2%.

As to `O=C1/C(=C/c2cccs2)CCc2ccccc21`, the inhibition was 76% (active).

As to `O=C(Nc1cccc(O)c1)c1ccc(C(=O)c2ccccc2)o1`, the inhibition is 69.9% (active).

As for `COc1cc(OC)c(C2=NOC(C(=O)Nc3c(C)n(C)n(-c4ccccc4)c3=O)C2)cc1Cl` (configuration not stated), the inhibition is -5.5%.

With `COc1ccc(-c2nc(SCC(=O)N3CCOCC3)n[nH]2)cc1`, the inhibition was 9.9%.

For `Cc1ccc(Cc2nc(-c3cccc(C)c3)no2)cc1`, the inhibition is 2.3%.

With `Cc1ccc(CN2CCN(Cc3cn(C)nc3-c3ccccc3)CC2CCO)o1` (configuration not stated), the inhibition was -4.5%.

As to `O=C(/C=C/c1ccccc1)c1ccoc1`, the inhibition is 14%.

On to `CCC(=O)Oc1cccc(C(=O)Nc2ccc(-c3nnc(-c4ccco4)o3)cc2)c1`, for which the inhibition was -4.9%.

For `O=C(CSc1ccccc1)Nc1ccc(C(=O)Nc2cccc(O)c2)cc1`, the inhibition is 1.9%.

Consider `Cc1ccc(N(C(=O)c2ccc(CN3CCOCC3)o2)C(C(=O)NCCC(C)C)c2cccs2)c(C)c1` (configuration not stated), for which the inhibition was -4.1%.

On to `CC(NC(=O)c1cccc2ccccc12)c1ccc2c(c1)CCCC2` (configuration not stated), for which the inhibition is -6.2%.

For the compound `Cc1ccc(C2=N/C(=C\c3ccc(OS(=O)(=O)c4ccc(C)cc4)cc3)C(=O)O2)cc1`, the inhibition is -8.9%.

As to `Cc1ccc(-c2nc(-c3cccnc3)sc2CC(=O)Nc2ccc(C)c(Cl)c2)cc1`, the inhibition was -1.9%.

Consider `CC(=O)Nc1ccc(S(=O)(=O)NCC(=O)OCc2cc(=O)oc3ccc4ccccc4c23)cc1`, for which the inhibition was -3.3%.

As for `COc1ccc(NC(=S)N2N=CCC2c2ccccc2)cc1` (configuration not stated), the inhibition is 65.3% (active).

Turning to `COc1nc(-c2ccc(Cl)cc2)ccc1-c1noc(-c2cccs2)n1`, the inhibition is -3.8%.

In the case of `CN(C)c1ccc(C(CNC(=O)c2ccc(F)cc2)c2c[nH]c3ccccc23)cc1` (configuration not stated), the inhibition was -0.6%.

For `CCc1ccccc1N1C(=O)C2C3CC(=O)C(c4ccccc43)C2C1=O` (configuration not stated), the inhibition was -5.1%.

As to `Cc1ccc(C)c(Cn2nnc3c(=O)[nH]c(C(=O)Nc4ccc(F)cc4)nc32)c1`, the inhibition is -10.1%.

Turning to `CCOC(=O)CCCNC(=O)COC(=O)/C=C/c1ccc2c(c1)OCO2`, the inhibition is -1.4%.

On to `Cc1ccc(C(=O)N2CCCCCC2)cc1Br`, for which the inhibition is -7.1%.

As to `O=C(C1=C[C@H](C2CC2)C[C@H](OCc2ccc(CO)cc2)O1)N1CCN(Cc2ccccc2)CC1`, the inhibition is -13.1%.

For `COc1cccc(OC)c1C(=O)NC(=S)NCc1ccco1`, the inhibition is -2.1%.

Turning to `O=C1NC(c2ccccc2)CCC1(Cl)Cl` (configuration not stated), the inhibition was -1.3%.
